Screens as filed in PubChem.
PKA-R2B act = activators of human PKA-R2B complex. PKA-R2B holoenzyme dissociation, Cy5-IP20 fluorescence polarization; R2B truncated from residue 108, S112A mutant; 0% DMSO only, 100% 113 µM cGMP. P22694+P31323. AID 504700. actives 0.079% (n = 340,000). activation, % at 11.4 µM;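 active = activation above a cutoff set at the mean over all compounds plus 3 SD, cut at about 18% in these data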;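 also: higher means more holoenzyme dissociation and a rise in polarization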
PAFAH1B2 inh = PAFAH1B2 (human) inhibition; recombinant PAFAH1B2, FP-rhodamine activity probe, fluorescence polarization; actives 1.2% (n = 340,000); AID 492953; inhibition, % at 3.39 µM;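 active = inhibition above the mean of all tested compounds plus 3 SD, cut at about 24% in these data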;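 also: 0% = enzyme with DMSO and 100% = wells lacking PAFAH1B2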
Target sequence (P68402 whole entry, looked up): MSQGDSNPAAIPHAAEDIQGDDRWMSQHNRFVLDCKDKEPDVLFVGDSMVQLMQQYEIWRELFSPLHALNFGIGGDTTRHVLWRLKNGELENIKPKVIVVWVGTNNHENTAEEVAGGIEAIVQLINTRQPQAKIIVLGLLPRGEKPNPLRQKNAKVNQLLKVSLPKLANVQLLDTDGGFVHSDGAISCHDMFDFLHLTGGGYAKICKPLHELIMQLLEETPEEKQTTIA
PKA-R1A activ = activators of PKA-R1A complex; PKA-R1A dissociation, Cy5-IP20 fluorescence polarization; scaled: DMSO 0%, 113 µM cGMP 100%; AID 504707; activation, % at 11.4 µM; actives 0.083% (n = 340,000); P00514+P68181;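 active = percent activation above the mean of all tested compounds plus 3 SD, cut at about 19% in these data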;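 also: higher means more PKAc released from R1A so a rise in polarization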
PAFAH1B3 inh = inhibitors of human PAFAH1B3; inhibition, % at 3.39 µM; AID 492972; recombinant PAFAH1B3, FP-rhodamine probe, fluorescence polarization; actives 0.28% (n = 340,000); Q15102;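 active = inhibition above the screen-wide average of all tested compounds plus 3 SD, cut at about 25% in these data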;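 also: 0% = enzyme with DMSO only and 100% = wells lacking PAFAH1B3 protein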
Target sequence (Q15102 whole entry, looked up): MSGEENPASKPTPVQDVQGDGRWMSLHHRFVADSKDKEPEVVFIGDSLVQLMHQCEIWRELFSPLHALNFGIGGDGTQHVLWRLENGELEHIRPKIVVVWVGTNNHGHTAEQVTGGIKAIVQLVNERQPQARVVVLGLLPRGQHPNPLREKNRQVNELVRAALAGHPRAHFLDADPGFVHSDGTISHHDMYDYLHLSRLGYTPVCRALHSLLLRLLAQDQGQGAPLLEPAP
PAFAH2 inh = inhibitors of human PAFAH2; inhibition, % at 3.39 µM; recombinant PAFAH2, FP-rhodamine activity probe, fluorescence polarization; Q99487; actives 0.99% (n = 340,000);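 active = inhibition above the mean over all tested compounds plus 3 SD, cut at about 30% in these data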;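 also: inhibitors block probe labeling of enzyme so polarization drops; 0% = enzyme with DMSO and 100% = wells lacking PAFAH2 protein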
pPAFAH FP inh = inhibitors of human plasma PAF acetylhydrolase (pPAFAH); recombinant pPAFAH, FP-rhodamine probe fluorescence polarization; inhibition, % at 3.39 µM; actives 1.5% (n = 330,000); Q13093;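 active = inhibition above the mean inhibition across the screen plus 3 SD, cut at about 25% in these data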;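 also: inhibitors block binding of the rhodamine activity-based probe so polarization drops; 0% = enzyme with DMSO and 100% = wells lacking pPAFAH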
The depositor's hits bear a star; · = no result shown. This is a sample that favours compounds with a hit; in the whole collection about 2.6% have one here.

SMILES	PKA-R2B act	PAFAH1B2 inh	PKA-R1A activ	PAFAH1B3 inh	PAFAH2 inh	pPAFAH FP inh
N#C/C(=C\c1ccc(-c2ccc([N+](=O)[O-])cc2)o1)C(=O)Nc1nc(-c2cccs2)cs1	0	4	1	4	12	17
CCOc1ccc(NC(=O)C23CC4CC(C2)CC(c2ccccc2)(C4)C3)cc1	-12	27*	-5	8	5	4
Cc1ccc(C)c(S(=O)(=O)N2CCN(C(=O)[C@@H](NC(=O)c3ccc(F)cc3)C(C)C)CC2)c1	6	-1	1	8	-2	-1
CC(OC(=O)Cn1[nH]c(=O)c2ccccc2c1=O)C(=O)c1ccccc1 (stereo not drawn)	-2	1	-18	0	6	-1
CN1C(=O)/C(=C/c2ccc(C(=O)Nc3ccc(O)cc3C(=O)O)cc2)SC1=S	-1	7	1	15	2	30*
CC(=O)N1C[C@H]2CON(C)[C@H]2C[C@H]1c1cccc(-c2ccc(C#N)cc2)c1	2	·	-10	·	·	·
NNC(=O)c1c[nH]c2ccc(OCc3ccccc3)cc12	-12	1	0	-3	-8	-12
COc1ccc(OC)c(NC(=O)COC(=O)c2ccc(-n3cnnn3)cc2)c1	4	4	5	10	8	0
Cc1nn(-c2ccccc2)c(C)c1NC(=O)COC(=O)CCc1ccccc1	1	5	4	3	1	7
CCOC(=O)C1=C(C)c2ccccc2OC1(C(=O)OCC)C(C)C (stereo not drawn)	1	3	-7	1	11	0
Cc1ccc(C(=O)OC(C)C(=O)NC(C)CCc2ccccc2)o1 (stereo not drawn)	-2	2	8	4	-3	4
COc1ccc(NC(=O)c2sc3nc(N4CCOCC4)c4c(c3c2N)CCCC4)c(OC)c1	3	3	-1	-2	3	1
CC(O)[C@H]1CNC(=O)C(=O)N1CCc1cc(C(F)(F)F)cc(C(F)(F)F)c1 (stereo partly drawn)	-12	7	-9	6	3	6
O=C(OCC(=O)N1CCN(C(=O)c2ccco2)CC1)c1cc(-c2ccco2)nc2ccccc12	6	5	-5	3	52*	31*
O=C(NNC(=O)c1cc2ccccc2cc1O)Nc1ccc(Br)cc1	-10	3	-6	11	-10	26*
CC(=O)Oc1c(I)cc(I)cc1C(=O)Nc1ccc(Cl)cc1	2	25*	0	10	3	25*
CCCCC(=O)NC(c1ccc(N(C)C)cc1)c1ccc2cccnc2c1O (stereo not drawn)	-6	5	-11	9	5	26*
CN(C)c1ccc(Cc2cc3c(O)ccc(O)c3cc(Cc3ccc(N(C)C)cc3)c2=O)cc1	-4	18	-3	34*	39*	·
CC1(C)Cc2noc(N)c2C(C)(C)N1OC(=O)c1ccccc1	-16	3	-1	1	0	2
CN(C)S(=O)(=O)c1cccc(NC(=S)NNC(=O)c2cc3ccccc3cc2O)c1	-5	8	-15	7	15	28*
O=C(Nc1ccccn1)C1(c2ccccc2)CCCC1	5	26*	-7	2	-4	1
Cc1ccc(S(=O)(=O)NC(C)CCc2ccccc2)cc1 (stereo not drawn)	4	36*	2	10	-1	10
O=C(O)C1C2C=CC3(CN(c4cccc(C(F)(F)F)c4)C(=O)C13)O2 (stereo not drawn)	13	25*	4	6	1	2
O=C(Nc1ccc(-c2csnn2)cc1)C1CC1	6	3	-3	7	-8	-2
Cc1c(Br)c(O)c(Br)c(O)c1/C=N/n1c(-c2ccccc2)n[nH]c1=S	6	14	0	35*	22	14
SMILES	PKA-R2B act	PAFAH1B2 inh	PKA-R1A activ	PAFAH1B3 inh	PAFAH2 inh	pPAFAH FP inh
COc1c(C=O)c2c(c(OC)c1OC)-c1ccc(OC)c(=O)cc1C(NC(C)=O)CC2 (stereo not drawn)	-6	4	-7	6	-1	·
COc1cc(C(=O)OCC(C)=O)ccc1OCc1c(C)noc1C	-7	2	2	9	1	·
CCOc1ccc(NS(=O)(=O)c2ccc(NC(C)=O)c(OC)c2)cc1	2	3	-4	7	-5	25*
CCOC(=O)C1CCCN(C(=O)COc2ccc(C(=O)c3ccc(F)cc3)cc2)C1 (stereo not drawn)	1	0	0	12	9	5
CCC1=C(c2ccc(C)cc2)S(=O)(=O)N=C1N1CCC(C(=O)NCCCN2CCCCC2C)CC1 (stereo not drawn)	-11	-1	-5	5	-6	4
CN(C)C1CCN(Cc2cc(COCc3ccccc3)c3cccnc3c2O)C1 (stereo not drawn)	3	5	8	17	6	25*
O=C(CSCc1ccc(Br)cc1)N1CCOCC1	-2	26*	-1	3	5	5
COc1cc(/C=N/NC(=O)[C@H](Cc2c[nH]c3ccccc23)NC(=O)OCC(C)C)cc([N+](=O)[O-])c1O	-5	24*	-5	6	12	30*
O=C(CSc1nncs1)Nc1nnc(-c2ccccc2)o1	1	2	4	6	7	-6
O=C(Cc1ccc(Br)cc1)NCCc1ccc(F)cc1	-3	26*	-1	-1	0	-4
COc1ccc(-c2csc(NC(=O)C3CC(=O)N(c4ccc5c(c4)OCCO5)C3)n2)cc1 (stereo not drawn)	3	-2	-3	2	-13	25*
Cc1cc(=O)[nH]c2ccc(S(=O)(=O)Nc3ccc(O)cc3)cc12	6	3	-2	7	1	-1
Cc1cc(C)c(NC(=O)CSCc2nc3sc(C)c(C)c3c(=O)[nH]2)c(Cl)c1	1	-7	-8	-19	-30	-8
Cc1ccc(CNC(=O)COc2ccc(S(=O)(=O)N3CCOCC3)cc2)cc1	-3	3	-24	4	-5	28*
COc1ccccc1CC(=O)NC12CC3CC(CC(C3)C1)C2	-5	0	-4	4	1	-1
CCCCOc1ccc(C(=O)OCC(=O)NC2CCCC2)cc1	2	2	-1	1	85*	25*
N#CC1(NC(=O)COC(=O)C2=COCCO2)CCCCC1	-1	19	-2	32*	92*	3
N#Cc1c(-c2ccccc2)nc(SCC(=O)N(c2ccccc2)c2ccccc2)[nH]c1=O	8	39*	7	8	-4	0
COc1ccc(C)cc1N(CC(=O)NC1CCCC1)C(=O)Cn1nnc(-c2ccc(C)o2)n1	-17	6	3	7	10	·
CC1CC(C)CN(C(=O)COC(=O)c2nccnc2N)C1 (stereo not drawn)	4	6	10	9	8	3
Cn1cccc1CC(=O)N/N=C/C=C/c1ccco1	8	-4	9	6	16	27*
Cc1cccc(NC(=O)CSc2nc(=O)n(CCCN3CCOCC3)c3c2CCCC3)c1	-13	6	-5	2	2	2
